NS1 function inh – inhibitors of influenza NS1 protein function; Potency, µM (series often up to 46.1 µM), without a hit: at the top dose activity, positive = more growth; hit rate 0.4% among 270,000; calls by dose curve; note: actives are rising curves; nearly all actives have a fitted effect of over 50% in size
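Read-out: OD600 growth recovery of NS1-expressing budding yeast. Cells grown overnight at 30C in -URA glucose medium, washed, resuspended and diluted 1:100 in 2% galactose assay medium, pH 6.0. Same strain lacking NS1 served as positive control.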
AMA1-RON2 inh – AMA1-RON2 (P. falciparum) interaction inhibition | AlphaScreen AMA1-biotinylated RON2 peptide binding | Potency, µM (titrated, usually from 58.2 µM), inactives show at the top dose activity change, negative = inhibition, actives largely listed as inhibitors | hit rate 0.2% among 360,000;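 note: 0% = vehicle wells and -100% = peptide control; nearly all actives have a fitted effect of over 45% in size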
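AMA1 (3D7) with his tag at 25 nM final met compounds first, then biotinylated RON2 peptide at 25 nM; detection used donor plus acceptor beads, 10 µg/mL apiece, read by AlphaScreen after 30 min at room temperature.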
SARS PLP yeast – inhibitors of SARS-CoV papain-like protease in yeast | Potency, µM (top dose mostly 32.9 µM), for inactives: at the top dose activity, positive = growth rescue, hits mostly activators | S. cerevisiae expressing SARS-CoV PLpro, growth rescue | AID 485353 | hit rate 0.19% among 330,000; calls by dose curve; note: 0% is about no effect; nearly all actives have a fitted effect of over 55% in size
Pf growth 48h – inhibits P. falciparum growth in the first generation, 48 h; P. falciparum luciferase growth in erythrocytes, 48 h; Potency, µM (titrated, usually from 28.7 µM), for inactives: at the highest dose activity change, negative = inhibition, actives largely listed as inhibitors; hit rate 5.9% among 310,000; AID 504832; note: % is set by controls: 0 for no effect and ±100 for the full control effect
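A one-generation exposure of luciferase-tagged malaria parasites in RPMI 1640/Albumax erythrocyte culture, 37 C and 5% CO2. Inhibition is inferred from decreased luminescence after adding detection reagent.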
HCV inhibitor – blocks hepatitis C virus. Huh7.5.1 HCVcc-Cre infection, luciferase reporter, 44 h. Potency, µM (highest dose often 41.8 µM), for inactives: at the top dose activity change, negative = inhibition, usual class: inhibitors. hit rate 3.4% among 340,000. AID 651820; note: % is set by controls: 0 for no effect and ±100 for the full control effect
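After 44 h co-culture of compound, cells and HCVcc-Cre (~0.5 moi), substrate is added for 15 min at room temperature and luciferase measured over 15 sec. Cells were seeded at 1,000/well and pre-cultured 4 h.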
Pf growth 96h – P. falciparum growth inhibition at 96 hour, primary screen for plastid delayed-death inhibitors | P. falciparum luciferase reporter growth, 96 h | Potency, µM (top dose mostly 28.7 µM), inactives show at the highest dose activity change, negative = inhibition, hits mostly inhibitors | hit rate 6.9% among 320,000; note: % is set by controls: 0 for no effect and ±100 for the full control effect
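Plates of compound plus infected erythrocytes (2% hematocrit, 0.05% parasitemia final) incubate 96 hours, 37 C, 5% CO2. Detection reagent added; reduced luminescence from the parasites' luciferase reporter flags inhibition.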
Numbers without * were called inactive; u = inconclusive; x = no result given; [ ] = remark or other dose. An excerpt weighted towards active compounds, which were near 12% of everything screened. Unless noted, calls come from the whole dose curve; as a rule, active = well fitted curve in the direction sought with a large enough effect; inconclusive = small, poorly fitted or top-dose-only effect, or another doubt; inactive = no such curve, though single readings can be large; an effect the other way counts as inactive or inconclusive. Potency is the fitted concentration of half-maximal effect.

SMILES | NS1 function inh | AMA1-RON2 inh | SARS PLP yeast | Pf growth 48h | HCV inhibitor | Pf growth 96h
CCCCCCN(C(=O)CCCCCN1C(=O)NC(c2ccc(-c3ccccc3)cc2)C(C(=O)OCc2ccccc2)=C1C)C(C(=O)NCCCC)c1ccc(O)c(C(=O)OC)c1 (configuration not stated) | u | x | 1% | 2.1µM* | x | 2.1µM*
CCNC(=O)N(C)C[C@H]1N[C@@](C)(C(=O)OC)[C@H]2C(=O)N(C)C(=O)[C@@H]12 | x | -5% | -3% | x | -6% | x
COCCN(C(=S)Nc1c(C)cc(C)cc1C)C(C)c1cccs1 (configuration not stated) | x | 8% | 0% | u | -5% | u
CC1=C(C(=O)OC2CCCCC2)C(c2ccc(N(C)C)cc2)NC(=O)N1 (configuration not stated) | 4% | -9% | -4% | 4% | u | -5%
COC(=O)c1sc2nc(C)nc(SCC(=O)C(C)(C)C)c2c1C | x | -7% | -8% | -4% | -21% | u
Cc1cc(-n2c(C)cc(C(=O)CSc3nnnn3-c3ccccc3)c2C)no1 | -4% | 0% | -6% | u | 8.9µM* | 4%[5.75 µM]
OC1(c2ccc(Cl)cc2)CCN(Cc2cn[nH]c2-c2ccc(F)cc2)CC1 | -2% | -2% | 0% | 13µM* | 8.9µM* | u
CS(=O)(=O)N(Cc1ccccc1)c1ccc(C(=O)Nc2ccccc2C(=O)O)cc1 | 16% | -4% | -3% | u | 6% | 14%
COc1ccc(C(=O)CSc2nnc(-c3cc4ccccc4cc3O)n2Cc2ccco2)cc1 | 4% | 31% | 0% | 2.3µM* | 11µM* | -1%
CC(C)Cn1c(N)c(C(=O)CSc2ncnc3sc4c(c23)CCCC4)c(=O)n(C)c1=O | -1% | 13% | -3% | 1% | u | 31%
O=C1C2C3C=CC(C3)C2C(=O)N1c1ccc2c(c1)OCO2 (configuration not stated) | -11% | -5% | 1% | 2% | -2% | -14%
CCOc1cc(/C=N/NC(=O)c2ccc(=O)n(C)c2)ccc1O | -4% | 18% | -1% | 21% | 7% | 3.3µM*
COc1ccc(C(=O)Nc2sc3c(c2C(=O)NCc2ccco2)CCCC3)cc1OC | 4% | -7% | 9% | x | u | 3.3µM*
C=C(C)c1cccc(C(C)(C)NC(=O)NC2CC(C)(C)NC(C)(C)C2)c1 | 4% | -2% | 0% | u | -28% | 15%
CN1C(=O)/C(=C/c2ccc(C(F)(F)F)cc2)Sc2ccc(C(=O)N3CCN(c4ccccn4)CC3)cc21 | -5% | 12% | -7% | u | 14µM* | 40%
C=CCN1C(=O)C2(NC(=O)c3ccccc3N2)c2ccccc21 (configuration not stated) | 4% | 16% | 0% | 5% | -12% | -16%
COC(=O)/C(=C\C(=O)c1ccccc1)Nc1ccc(OC)cc1 | -6% | -13% | 0% | 110% | 12% | 127%
CC1(c2cccc(Br)c2)NC(=O)N(CC(=O)N2CCc3ccccc32)C1=O (configuration not stated) | x | 11% | 5% | -1% | 10µM* | u
CCOC(=O)C1(c2ccccc2)CCN(CCC(=O)Nc2ccc(C(=O)OC)cc2)CC1 | x | -5% | -3% | 5.2µM* | u | 9.3µM*
O=C(/C=C/c1ccc(OC(F)F)cc1)Nc1cccc(S(=O)(=O)N2CCOCC2)c1 | -4% | 2% | 1% | -13% | 5.6µM* | u
COc1cc2nc(N3CCN(C(=O)[C@@H]4COc5ccccc5O4)CC3)nc(N)c2cc1OC | x | x | x | 15µM* | x | 13µM*
COc1ccc(OC2C(=O)N(Cc3ccc(F)cc3)C2c2cc(OC)c(OC)c(OC)c2)cc1 (configuration not stated) | -8% | -7% | 24% | 3.7µM* | 15% | 25%
CCCCCCSc1ccc([C@H]2N[C@@](Cc3ccccc3)(C(=O)OC)[C@H]3C(=O)N(C)C(=O)[C@@H]23)cc1 | x | -3% | -2% | 0.29µM* | -29%[8.37 µM] | u
Cc1cc(O)c(NC(=O)c2cc([N+](=O)[O-])ccc2Cl)cc1C | -5% | -5% | -3% | u | -6% | 28%
CCC(C)N(C(=O)COc1ccc(NC(C)=O)cc1)C1CCS(=O)(=O)C1 (configuration not stated) | x | -4% | 0% | -17% | 8% | -48%[5.75 µM]
SMILES | NS1 function inh | AMA1-RON2 inh | SARS PLP yeast | Pf growth 48h | HCV inhibitor | Pf growth 96h
Cc1nc(C(F)(F)F)ccc1C(=O)N1CCCC(C)(C(=O)O)C1 (configuration not stated) | x | 6% | x | x | x | x
Cn1c(=NC(=O)c2ccco2)sc2ccccc21 | -43% | -4% | -1% | 63% | u | 116%
O=C(CNCc1ccc(Cl)cc1)Nc1cc(S(=O)(=O)N2CCCC2)ccc1Cl | x | -15% | x | x | 7.9µM* | x
CC(=O)N1N=C2c3ccccc3CCC2C1c1ccc(F)cc1 (configuration not stated) | 0% | -3% | -2% | 0% | -8% | u
Cc1ccc(O)c(NC(=O)c2cc([N+](=O)[O-])ccc2Cl)c1 | -2% | -3% | -1% | 9.3µM* | -18% | 30%
c1ccc(-c2cc(N3CCOCC3)nc(-c3ccccc3)n2)cc1 | -8% | u | u | 7% | -16% | 0%
OCCCNc1nc(-c2ccccc2)c2cc(Br)ccc2n1 | 1% | 0% | -3% | -9% | -2% | 1.7µM*
Cc1c(S(=O)(=O)N2CCN(C(c3ccccc3)c3ccccc3)CC2)c(=O)n(C)c(=O)n1C | -25% | 2% | 4% | 1.7µM* | 12% | 2.3µM*
CC(C)n1c(=O)[nH][nH]c1=S | 2% | 28% | 1% | 1% | 21% | 0%
CCN1C(=O)C2(C(C#N)=C(N)Oc3cc(C)oc(=O)c32)c2ccccc21 (configuration not stated) | 1% | -5% | 3% | 8% | 18% | 32%
Cc1ccc2c(c1)c1c3n2CCCNC3CCC1 (configuration not stated) | 15% | -11% | 0% | x | u | 92%
NC(N)=NC[C@H](N)C(=O)O | -3% | x | x | x | x | x
COC(=O)CCCC1=CC2=C(c3ccccc3)C(=O)C(C)(OC(=O)C3CCCC3)C(=O)C2=CN1CCc1c[nH]c2ccccc12 (configuration not stated) | u | -5% | 5% | u | u | u
CC1(c2ccc([N+](=O)[O-])cc2)NC(=O)N(CC(=O)Nc2cccnc2Cl)C1=O (configuration not stated) | x | -7% | 0% | 4% | -21% | 12µM*
CCOC(=O)c1ncccc1NC(=O)CC(=O)Nc1cccnc1C(=O)OCC | x | 14µM* | x | x | 15% | x
COc1ccc(NC(=S)N2CCN(C(=O)c3ccco3)CC2)cc1 | -2% | 9% | 0% | 41% | 5% | 0.47µM*
